These results are taken from PubChem BioAssay (NCATS).

Experiment [1] has as its target Lysosomal acid glucosylceramidase (Homo sapiens) (UniProt P04062). As to the kind of experiment: Glucocerebrosidase-p2 (AID 348; in the data active = potency below about 10 µM; note: potency is the fitted concentration of half-maximal effect). The note with it: purified GBA, blue fluorogenic substrate, 40 min. The method, boiled down:
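Compounds titrated from 0.6 nM upwards against 0.2 nM enzyme in pH 5.9 citric acid/KH2PO4, taurocholate, tween-20; blue fluorogenic substrate 80 uM, 40 min room temperature, stopped and read Ex 365/Em 440 for AC50.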

Experiment [2] can be described thus: AP1 Signaling Pathway (AID 357).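 Note: ME-180 reporter cells stimulated with EGF at its EC50 level; % is set by controls: 0 for no effect and ±100 for the full control effect.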 The note with it: ME-180 AP-1-bla reporter, EGF-induced, beta-lactamase ratio, 5 h; at 7.69 µM (top of the series) unless noted. The method, boiled down:
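Read-out was the 460nm/530nm emission ratio (excitation 405nm) after CCF4 loading for 2.5 hours at room temperature. Cells carried an AP-1-driven beta-lactamase reporter, were stimulated with EC50 EGF plus compound for 5 hours, and AC50 values came from titrations.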

Experiment [3] has as its target Cytochrome P450 1A2 (Homo sapiens) (UniProt P05177). The experiment is described as follows: p450-cyp1a2 (AID 410; calls by dose curve; note: potency is the fitted concentration of half-maximal effect). The note with it: recombinant CYP1A2, luciferin-ME demethylation, luminescence; series mostly up to 11.4 µM. The essentials: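 Human CYP1A2 (20nM) demethylated Luciferin-ME at its Km (100uM) in 100mM KPO4. After 10 min compound preincubation, NADPH regeneration ran the reaction 60 min at room temperature. Luciferin was read by luminescence, normalized to 57 uM furafylline.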

A short description of experiment [4]: NFAT Signaling Pathway (AID 444).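 Note: carbachol stimulus at about its EC50 of 1 µM final; % is set by controls: 0 for no effect and ±100 for the full control effect.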 The conditions noted are these: Jurkat NFAT-bla M1, carbachol, beta-lactamase ratio, 5 h; at 7.69 µM (top of the series) unless noted. The essentials: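 Jurkat cells with NFAT-driven β-lactamase reporter and co-expressed M1 receptor, stimulated with carbachol (final 1 uM, ~EC50), compound titration, 5 h at 37 °C. CCF4 loaded 1 h at RT; 460/530 nm ratio gave %activity and AC50.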

Experiment [5] in a line: Stat Signaling Pathway (AID 446).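 Note: ME-180 cervical cancer cells given 40 pM IL-6 alongside compound; SIE-controlled beta-lactamase reporter measured as 460/530 nm FRET emission ratio; % is set by controls: 0 for no effect and ±100 for the full control effect.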 The note with it: ME-180 SIE beta-lactamase reporter, IL-6 stimulated, 5 h; at 7.69 µM (top of the series) unless noted. The essentials: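 ME-180 SIE-bla cells; overnight plating; cpd + IL-6 40 pM, 5 h, 37 C; LiveBLAzer 2.5 h RT; 460/530 nm emission ratio. Normalized to 300 pM IL-6 and 125 nM JAK inhibitor controls.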
Experiment [6] concerns the target Glucocorticoid receptor (Homo sapiens) (UniProt P04150). As to the kind of experiment: GR-GFP Redistribution (AID 450;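 active = compounds whose dose series gives a full or clear partial fitted curve of increased nuclear translocation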; note: potency is the fitted concentration of half-maximal effect). The note with it: U2OS GR-GFP nuclear translocation, laser cytometry, 2 h.
Experiment [7] has the same target. As to the kind of experiment: GR-EFC Redistribution (AID 451; calls by dose curve; note: potency is the fitted concentration of half-maximal effect). The conditions noted are these: CHO-K1 GR-EFC translocation, beta-gal luminescence, 2 h. The essentials: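 CHO-K1 cells expressing nuclear EA and GR-ED fragments of b-gal; compounds titrated up to 46 uM final, 2 h at 37 C. GR nuclear translocation read as complemented b-gal luminescence after 1 h RT detection.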

In experiment [8] the target is Mitogen-activated protein kinase 10 (Mus musculus) (UniProt Q61831). The experiment is described as follows: JNK3 AlphaScreen Assay (AID 530).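 Note: kinase came from lysate of stimulated human HepG2 cells; signal reports phosphorylation of biotinylated GST-cJun 1-79 at Ser73 with 10 µM ATP; % is set by controls: 0 for no effect and ±100 for the full control effect.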 The conditions noted are these: JNK3 lysate, c-Jun phosphorylation; series mostly up to 11.4 µM. The essentials:
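qHTS format: compounds tested as titrations against IL-1beta/TNF-alpha-activated HepG2 lysate JNK3 with biotin-GST-cJun substrate and 10 uM ATP at room temperature. Loss of anti-phospho-cJun AlphaScreen signal indicates inhibition.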

Experiment [9] has as its target 3',5'-cyclic-AMP phosphodiesterase 4B (Homo sapiens) (UniProt Q07343). The experiment is described as follows: qHTS Assay for Inhibitors of PDE-IV (AID 607; active = well fitted activation curve with a large enough effect in the main read-out, with a control signal flat, not every such curve was filed as active; note: % of control where 0% means no effect). The note with it: HEK293 ACTOne CNG channel cells, membrane potential fluorescence; series mostly up to 22.9 µM. The method, boiled down:
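ACTOne HEK293 cells carry a modified cAMP-gated CNG channel and express endogenous PDE4; plated 1000 cells/well, compounds up to 22.9 uM final. Membrane-potential dye fluorescence (ex 535/em 590) was read; parental cells received 10 uM forskolin + 100 uM RO 20-1724.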
For orientation: Quantitative high-throughput screening tests each substance at several concentrations.

Experiment [10] has as its target Cytochrome P450 3A4 (Homo sapiens) (UniProt P08684). As to the kind of experiment: qHTS Assay for Inhibitors and Substrates of Cytochrome P450 3A4 (AID 884; active = well fitted curve in the direction sought with a large enough effect; an effect the other way counts as inactive or inconclusive; note: potency is the fitted concentration of half-maximal effect; nearly all actives have a fitted effect of over 50% in size). The note with it: recombinant CYP3A4, Luciferin-PPXE luminescence; series mostly up to 57.1 µM. The method, boiled down: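 20 nM human CYP3A4 with 25 uM Luciferin-PPXE (at KM) in 200 mM KPO4, preincubated 10 min with compound; NADPH regeneration started a 60 min RT reaction. Luciferin detected by luminescence, normalized to 57 uM ketoconazole as full inhibition.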

Experiment [11] has the same target. As to the kind of experiment: qHTS Assay for Activators of Cytochrome P450 3A4 (AID 885; active = well fitted curve in the direction sought with a large enough effect; an effect the other way counts as inactive or inconclusive; note: nearly all actives have a fitted effect of over 65% in size). The conditions noted are these: recombinant CYP3A4, Luciferin-PPXE luminescence, 60 min; series mostly up to 11.4 µM. The essentials: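 20nM CYP3A4 + 25uM Luciferin-PPXE (=KM), 200mM KPO4; cpd 10 min RT; NADPH regen, 60 min RT; stop w/ detection buffer, 20 min; luminescence. Normalized to 57 uM ketoconazole.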

In experiment [12] the target is Cytochrome P450 2D6 (Homo sapiens) (UniProt P10635). The experiment is described as follows: qHTS Assay for Inhibitors and Substrates of Cytochrome P450 2D6 (AID 891; active = well fitted curve in the direction sought with a large enough effect; an effect the other way counts as inactive or inconclusive; note: potency is the fitted concentration of half-maximal effect; nearly all actives have a fitted effect of over 60% in size). The note with it: recombinant CYP2D6, luciferin-ME EGE luminescence; series mostly up to 11.4 µM. The method, boiled down:
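Human CYP2D6 (5 nM) with 30 uM Luciferin-ME EGE (at Km) in 100 mM KPO4, compound preincubated 10 min, then NADPH regeneration system for 60 min at room temperature. Luciferin read by luminescence; normalized to 1.43 uM quinidine.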

For experiment [13], the target named is Cytochrome P450 2C19 (Homo sapiens) (UniProt P33261). The experiment is described as follows: qHTS Assay for Inhibitors and Substrates of Cytochrome P450 2C19 (AID 899; active = well fitted curve in the direction sought with a large enough effect; an effect the other way counts as inactive or inconclusive; note: potency is the fitted concentration of half-maximal effect; nearly all actives have a fitted effect of over 60% in size). The note with it: recombinant CYP2C19, luciferin-H EGE luminescence; series mostly up to 11.4 µM. The method, boiled down:
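Signal comes from luciferase acting on luciferin released by CYP2C19-mediated hydroxylation of Luciferin-H EGE, 10uM (KM). Assay mix: 5nM enzyme, 50mM KPO4; 60 min at 37C with NADPH regeneration. Data normalized against 57uM ketoconazole.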

Experiment [14] in a line: qHTS Assay for Identification of Small Molecule Agonists for Hypoxia Response Element Signaling Pathway (AID 914; active = well fitted activation curve with a large enough effect in the signal ratio, with a control signal flat, not every such curve was filed as active; the % refers to the signal ratio; note: % of control where 0% means no effect). The note with it: ME-180 (cervical carcinoma) HRE-bla reporter, beta-lactamase ratio, CoCl2, 17 h; activation: hits give high values. The essentials:
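In Opti-MEM containing 0.5% dialyzed FBS and 10 mM HEPES, ME-180 HRE-bla cells received a compound titration and EC50 CoCl2. They were incubated 17 hours, then CCF4-loaded 2.5 hours at room temperature before ratio reading.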

Unmarked numbers belong to inactive results. Records with an inconclusive call do not appear. Calls of active or inactive are those of the source. Unless noted, calls come from the whole dose curve; as a rule, active = well fitted curve in either direction with a large enough effect (not every such curve was filed as active); inconclusive = small, poorly fitted or top-dose-only effect, or another doubt; inactive = flat fitted curve, though single readings scatter.

Lysosomal acid glucosylceramidase (Homo sapiens), sequence (P04062 whole entry, looked up): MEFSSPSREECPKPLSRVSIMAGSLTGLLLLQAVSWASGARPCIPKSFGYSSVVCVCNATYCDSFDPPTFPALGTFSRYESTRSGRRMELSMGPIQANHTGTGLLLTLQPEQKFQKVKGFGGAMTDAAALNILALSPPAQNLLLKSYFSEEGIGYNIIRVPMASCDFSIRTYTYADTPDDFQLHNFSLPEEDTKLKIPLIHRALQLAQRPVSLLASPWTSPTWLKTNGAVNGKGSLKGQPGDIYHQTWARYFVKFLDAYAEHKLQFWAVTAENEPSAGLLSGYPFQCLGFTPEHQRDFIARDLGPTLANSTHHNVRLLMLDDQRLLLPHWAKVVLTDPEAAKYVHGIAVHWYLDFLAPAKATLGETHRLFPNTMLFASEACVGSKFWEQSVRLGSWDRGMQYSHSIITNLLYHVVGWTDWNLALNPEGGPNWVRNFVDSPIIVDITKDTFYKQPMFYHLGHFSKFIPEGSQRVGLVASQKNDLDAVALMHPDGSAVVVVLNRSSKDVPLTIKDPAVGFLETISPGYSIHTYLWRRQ
Cytochrome P450 1A2 (Homo sapiens), sequence (P05177 whole entry, looked up): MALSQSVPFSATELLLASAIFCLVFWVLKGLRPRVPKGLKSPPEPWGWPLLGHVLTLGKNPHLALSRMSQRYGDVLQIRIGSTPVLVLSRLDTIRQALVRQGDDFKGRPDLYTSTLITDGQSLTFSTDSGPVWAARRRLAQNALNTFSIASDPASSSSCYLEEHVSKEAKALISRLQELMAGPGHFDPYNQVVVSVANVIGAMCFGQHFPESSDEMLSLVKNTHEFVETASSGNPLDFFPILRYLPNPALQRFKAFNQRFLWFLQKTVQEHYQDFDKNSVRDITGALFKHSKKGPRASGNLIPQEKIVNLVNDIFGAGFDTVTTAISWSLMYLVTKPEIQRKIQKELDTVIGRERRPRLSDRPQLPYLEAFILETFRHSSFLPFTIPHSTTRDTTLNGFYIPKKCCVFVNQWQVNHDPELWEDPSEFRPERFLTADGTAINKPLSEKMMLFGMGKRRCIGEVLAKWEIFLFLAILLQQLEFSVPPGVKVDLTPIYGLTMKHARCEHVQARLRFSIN
Cytochrome P450 3A4 (Homo sapiens), sequence (P08684 whole entry, looked up): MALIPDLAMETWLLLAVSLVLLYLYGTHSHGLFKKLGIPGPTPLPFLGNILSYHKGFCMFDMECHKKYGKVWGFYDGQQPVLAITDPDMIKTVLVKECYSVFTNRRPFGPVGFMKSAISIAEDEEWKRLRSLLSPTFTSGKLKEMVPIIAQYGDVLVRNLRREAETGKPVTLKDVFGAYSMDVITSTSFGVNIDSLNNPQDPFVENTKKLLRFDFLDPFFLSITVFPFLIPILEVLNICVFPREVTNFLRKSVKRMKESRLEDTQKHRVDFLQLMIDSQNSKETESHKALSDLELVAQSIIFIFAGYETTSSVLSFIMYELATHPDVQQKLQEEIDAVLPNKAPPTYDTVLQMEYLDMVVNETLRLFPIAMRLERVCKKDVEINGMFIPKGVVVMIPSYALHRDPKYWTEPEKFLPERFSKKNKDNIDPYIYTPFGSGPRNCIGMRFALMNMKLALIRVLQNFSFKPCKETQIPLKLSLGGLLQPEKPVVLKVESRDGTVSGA
Glucocorticoid receptor (Homo sapiens), sequence (P04150 whole entry, looked up, the tested form may be a part): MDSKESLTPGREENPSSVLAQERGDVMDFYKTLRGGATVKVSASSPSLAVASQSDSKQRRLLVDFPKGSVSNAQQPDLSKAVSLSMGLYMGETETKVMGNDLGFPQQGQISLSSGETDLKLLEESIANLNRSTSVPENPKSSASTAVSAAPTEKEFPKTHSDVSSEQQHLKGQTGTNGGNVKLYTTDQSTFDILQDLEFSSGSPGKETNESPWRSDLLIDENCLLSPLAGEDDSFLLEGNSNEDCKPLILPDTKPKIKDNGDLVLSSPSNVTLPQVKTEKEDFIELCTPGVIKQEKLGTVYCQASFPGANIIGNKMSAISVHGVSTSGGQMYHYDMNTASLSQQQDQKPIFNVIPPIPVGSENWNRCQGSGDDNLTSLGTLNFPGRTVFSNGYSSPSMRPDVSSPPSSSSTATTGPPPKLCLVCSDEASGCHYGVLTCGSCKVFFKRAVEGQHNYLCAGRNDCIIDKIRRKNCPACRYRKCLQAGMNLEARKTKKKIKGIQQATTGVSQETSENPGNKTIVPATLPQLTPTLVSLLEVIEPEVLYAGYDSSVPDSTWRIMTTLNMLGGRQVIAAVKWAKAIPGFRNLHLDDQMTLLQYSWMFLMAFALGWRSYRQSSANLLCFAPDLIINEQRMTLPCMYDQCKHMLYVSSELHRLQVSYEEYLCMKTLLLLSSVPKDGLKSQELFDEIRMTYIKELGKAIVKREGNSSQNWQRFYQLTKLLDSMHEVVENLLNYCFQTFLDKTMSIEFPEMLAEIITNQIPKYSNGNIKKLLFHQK
3',5'-cyclic-AMP phosphodiesterase 4B (Homo sapiens), sequence (Q07343 whole entry, looked up): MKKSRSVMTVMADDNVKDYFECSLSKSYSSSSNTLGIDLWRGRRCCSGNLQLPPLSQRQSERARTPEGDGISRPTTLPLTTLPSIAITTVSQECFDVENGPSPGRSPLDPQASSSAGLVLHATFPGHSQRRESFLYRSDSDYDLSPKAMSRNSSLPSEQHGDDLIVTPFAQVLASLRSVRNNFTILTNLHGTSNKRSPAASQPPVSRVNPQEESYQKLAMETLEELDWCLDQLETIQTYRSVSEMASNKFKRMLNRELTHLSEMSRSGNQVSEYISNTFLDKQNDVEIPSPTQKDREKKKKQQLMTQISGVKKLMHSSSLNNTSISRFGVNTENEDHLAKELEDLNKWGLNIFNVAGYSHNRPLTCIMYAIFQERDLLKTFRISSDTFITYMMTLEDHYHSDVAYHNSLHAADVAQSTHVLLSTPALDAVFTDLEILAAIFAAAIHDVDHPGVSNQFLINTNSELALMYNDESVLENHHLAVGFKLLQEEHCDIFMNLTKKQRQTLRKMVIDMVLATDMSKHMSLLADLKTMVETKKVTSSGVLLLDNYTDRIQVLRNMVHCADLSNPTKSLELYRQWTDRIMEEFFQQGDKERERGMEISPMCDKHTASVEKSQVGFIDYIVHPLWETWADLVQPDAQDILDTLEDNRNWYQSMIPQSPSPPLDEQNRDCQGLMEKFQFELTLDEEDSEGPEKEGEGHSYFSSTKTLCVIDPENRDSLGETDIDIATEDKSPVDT
Cytochrome P450 2C19 (Homo sapiens), sequence (P33261 whole entry, looked up): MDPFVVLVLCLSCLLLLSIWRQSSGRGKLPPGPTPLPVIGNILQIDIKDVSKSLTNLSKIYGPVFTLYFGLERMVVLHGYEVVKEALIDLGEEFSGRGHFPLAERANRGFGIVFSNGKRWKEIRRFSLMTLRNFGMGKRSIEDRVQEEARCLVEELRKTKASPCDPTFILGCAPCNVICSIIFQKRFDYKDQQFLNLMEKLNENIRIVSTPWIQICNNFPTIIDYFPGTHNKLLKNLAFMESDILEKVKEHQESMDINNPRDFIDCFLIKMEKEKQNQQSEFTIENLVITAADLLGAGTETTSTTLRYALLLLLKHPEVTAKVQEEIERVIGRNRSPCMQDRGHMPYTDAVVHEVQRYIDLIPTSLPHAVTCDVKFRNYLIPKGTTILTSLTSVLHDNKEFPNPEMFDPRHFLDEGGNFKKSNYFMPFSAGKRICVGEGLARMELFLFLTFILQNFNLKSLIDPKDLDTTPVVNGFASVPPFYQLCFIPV
Cytochrome P450 2D6 (Homo sapiens), sequence (P10635 whole entry, looked up): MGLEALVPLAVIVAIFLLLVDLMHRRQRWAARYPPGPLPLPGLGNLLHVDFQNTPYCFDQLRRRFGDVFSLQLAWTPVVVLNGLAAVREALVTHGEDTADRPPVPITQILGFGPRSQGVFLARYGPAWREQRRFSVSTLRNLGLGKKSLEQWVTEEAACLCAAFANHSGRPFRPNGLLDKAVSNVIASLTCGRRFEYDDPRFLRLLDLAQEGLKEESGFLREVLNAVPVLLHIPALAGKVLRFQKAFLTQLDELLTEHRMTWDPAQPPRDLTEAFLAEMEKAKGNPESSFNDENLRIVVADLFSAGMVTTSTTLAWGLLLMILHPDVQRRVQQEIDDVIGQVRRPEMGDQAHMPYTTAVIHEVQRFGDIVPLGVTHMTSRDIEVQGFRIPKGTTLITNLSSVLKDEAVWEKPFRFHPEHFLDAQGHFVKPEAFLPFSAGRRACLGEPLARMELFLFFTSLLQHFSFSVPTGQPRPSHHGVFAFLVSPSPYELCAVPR

`c1ccc2c(c1)-c1nc3ccccc3cc1[C@H]2N1CCOCC1`: the Potency in experiment [1] is more than 11.4 µM; in [3], 1.26 µM (active); in experiment [6], more than 46 µM; in experiment [7] it was more than 9.22 µM; in [10], 2.51 µM (active). Also, the values for the activity change, negative = inhibition in experiment [2] and in experiment [4] were -6.79% and -6.28%, respectively. Moreover, the activity, negative = inhibition in experiment [5] is 7.66%. Moreover, the Potency result in [8], in experiment [9] and in experiment [11] was “inactive” each time.

Take `COc1ccc2c(c1)Cc1cc(N=[N+]([O-])c3ccc4c(c3)Cc3cc(OC)ccc3-4)ccc1-2`: the Potency is more than 11.4 µM in experiment [1]; 1.58 µM (active) in experiment [3]; more than 46 µM in experiment [6]; more than 9.22 µM in [7]; 5.01 µM (active) in experiment [10]. The activity change, negative = inhibition in experiment [2] is -9.92%; in experiment [4] it was -17.3%. Also, the activity, negative = inhibition in experiment [5] is -1.13%. The Potency result in experiment [8], in experiment [9] and in [11] was “inactive” each time.

On to `Cn1ncc2c(NCCc3ccccc3)nc(Cl)nc21`, for which the Potency in experiment [1] is more than 11.4 µM; in [3] it was 2.51 µM (active); in experiment [6], more than 46 µM; in [7] it was more than 9.22 µM; in [10] it was 2 µM (active); in experiment [12] it was 0.126 µM (active). Moreover, the Potency in experiment [13] is 0.126 µM (active). For the same molecule, the activity change, negative = inhibition is -2.77% in [2] and 2.58% in [4]. Also, the activity, negative = inhibition in experiment [5] was -19.5%. Also, the Potency entry in experiment [8], in experiment [9] and in [11] was “inactive” each time.

Consider `c1ccc(C2=NN[C@@H]3c4ccccc4-c4ccccc4N3C2)cc1`, for which the Potency is more than 11.4 µM in [1], 0.2 µM (active) in experiment [3], more than 46 µM in experiment [6] and more than 9.22 µM in [7]. In addition, the activity change, negative = inhibition in experiment [2] is -18.5%; in experiment [4], -9.73%. Also, in experiment [5], the activity, negative = inhibition was -6.54%. Moreover, the Potency entry in [8], in experiment [9] and in experiment [11] was “inactive” in each case.

On to `Nc1cccc(OCc2nc(N)nc(N)c2-c2ccc(Cl)cc2)c1`, for which the Potency is more than 11.4 µM in [1]; 0.158 µM (active) in experiment [3]; more than 46 µM in experiment [6]; more than 9.22 µM in experiment [7]; 1.58 µM (active) in experiment [10]. For the same molecule, the activity change, negative = inhibition in [2] is 6.37%; in experiment [4], -4.61%. In addition, the activity, negative = inhibition in experiment [5] was 6.21%. The Potency entry in [8], in experiment [9] and in experiment [11] was “inactive” in each case.

`O=c1oc2cc(N=Cc3ccc4c(c3)OCO4)ccc2c2ccccc12`: the Potency is more than 11.4 µM in [1]; 0.00794 µM (active) in experiment [3]; more than 46 µM in [6]; more than 9.22 µM in experiment [7]; 3.98 µM (active) in experiment [10]. In addition, the activity change, negative = inhibition was 7.4% in [2] and 12.7% in experiment [4]. In addition, the activity, negative = inhibition in [5] is -1.72%. The Potency entry in experiment [8], in experiment [9] and in [11] was “inactive” each time.

Consider `Cc1ccc2c(c1)N[C@H](c1ccc(C(=O)O)cc1)c1cccn1-2`, for which the Potency is more than 11.4 µM in experiment [1]; 0.794 µM (active) in experiment [3]; more than 46 µM in experiment [6]; more than 9.22 µM in experiment [7]; 0.0501 µM (active) in experiment [10]. Also, the activity change, negative = inhibition in experiment [2] was -23.5%; in [4] it was -7.71%. Besides, in experiment [5], the activity, negative = inhibition was -5.32%. For the same molecule, the Potency result in experiment [8], in experiment [9] and in experiment [11] was “inactive” in each case. The activation in experiment [14] was -21.9%.
